Experimental data published in the supplement of paper PMC9135407.
Counter-ions that a name gives are not always drawn.

tested on: primary human hepatic stellate cells (donor 1); experiment: ACTA2 mRNA fold change vs DMSO (normalised to PSMB2); higher = more ACTA2 expression; conditions: 48 h
Method: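 Secondary qRT-PCR screen in primary human HSCs (donor 1), 384-well plates, with compounds dispensed in quadruplicate and incubated for 48 h. Cells-to-CT lysates were used for multiplexed TaqMan qPCR of ACTA2 or COL1A1 with PSMB2 as reference. Fold changes versus DMSO come from a linear model (Ct_gene ~ Ct_PSMB2 + plate + chemical). A hit is defined as COL1A1 and ACTA2 FC <0.5 (FDR <0.05) with PSMB2 between 0.2 and 2.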

| Structure (SMILES) | ACTA2 mRNA fold change |
| --- | --- |
| c1cc(OCCN2CCCCC2)cc(-c2n[nH]c3ccc(-c4nnc[nH]4)cc23)c1 (33.3333 µM) | 0.0437 |
| Cc1ccc2c(c1)c1c3n2CCNC3CCC1 (stereo not given) [Pirlindole mesylate] (20.6667 µM) | 0.712 |
| NC[C@@H]1O[C@H](C23CC4CC(CC(C4)C2)C3)Cc2c1ccc(O)c2O (33.3333 µM) | 0.309 |
| CNCc1ccc(-c2cc(-c3nc(-c4ccc(S(=O)(=O)C(C)C)cc4)cnc3N)on2)cc1 (11.1 µM) | 0.0206 |
| CN(C)C/C=C(/c1ccc(Br)cc1)c1cccnc1 [Zimelidine dihydrochloride] (11.1 µM) | 0.452 |
| Clc1ccc(C2(c3ccc(-c4cn[nH]c4)cc3)CCNCC2)cc1 (33.3333 µM) | 0.0459 |
| CCN(CC)CC#CCOC(=O)C(O)(c1ccccc1)C1CCCCC1 (stereo not given) [Oxybutynin chloride] (16.9333 µM) | 1.09 |
| O=C(Nc1cc(C(F)(F)F)cc(C(F)(F)F)c1)c1cc(Cl)ccc1O (33.3333 µM) | 0.0138 |
| CN1CCN(Cc2ccc(-c3cnc4[nH]cc(-c5ccc6[nH]ccc6c5)c4c3)cc2)CC1 (6.66667 µM) | 0.042 |
| O=C(c1ccc(/C=C/c2n[nH]c3ccccc23)cc1)N1CCNCC1 (33.3333 µM) | 0.0375 |
| CN1CCN2c3ccccc3Cc3ccccc3C2C1 (stereo not given) [Mianserin hcl] (25.2333 µM) | 0.899 |
| Cn1cc(C2=C(c3ccc(Cl)cc3Cl)C(=O)NC2=O)c2ccccc21 (33.3333 µM) | 0.332 |
| CN1CCC(Nc2ncc3ncnc(Nc4ccc(F)c(Cl)c4)c3n2)CC1 [BIBX 1382 dihydrochloride] (33.3333 µM) | 0.00877 |
| CNCc1ccc(C)c(NC(=O)c2ccc(Nc3nc(-c4ccccc4)c4ccccc4n3)cc2)c1 (33.3333 µM) | 0.0244 |
| CCNC(=O)c1noc(-c2cc(C(C)C)c(O)cc2O)c1-c1ccc(CN2CCOCC2)cc1 (11.1 µM) | 1.19 |
| CNCCCC12CCC(c3ccccc31)c1ccccc12 [Maprotiline hydrochloride] (33.3333 µM) | 0.0243 |
| CN1CCC(NC(=O)c2cc(-c3c(O)cc(O)cc3Oc3ccc([N+](=O)[O-])cc3)on2)CC1 (33.3333 µM) | 1.25 |
| CSc1ccc2c(c1)C(N1CCN(C)CC1)Cc1ccccc1S2 (stereo not given) [Methiothepin maleate] (33.3333 µM) | 0.00993 |
| CCN(CC)CCNC(=O)c1c(C)[nH]c(/C=C2\C(=O)Nc3ccc(F)cc32)c1C (6.66667 µM) | 1.2 |
| CNCCC(Oc1ccc(C(F)(F)F)cc1)c1ccccc1 (stereo not given) [Fluoxetine hydrochloride] (33.3333 µM) | 0.0314 |

| Structure (SMILES) | ACTA2 mRNA fold change |
| --- | --- |
| CNCCCC1c2ccccc2C=Cc2ccccc21 [Protryptyline hydrochloride] (22.2333 µM) | 0.577 |
| C[C@]12CC[C@H](O)CC1=CC[C@@H]1[C@@H]2CC[C@]2(C)C(n3cnc4ccccc43)=CC[C@@H]12 [Galeterone] (33.3333 µM) | 0.0205 |
| CNC(=O)[C@@H](Cc1ccccc1)N(C)C(=O)[C@@H](Cc1ccc2ccccc2c1)N(C)C(=O)/C=C/CC(C)(C)N [Tabimorelin] (33.3333 µM) | 0.46 |
| NS(=O)(=O)C#Cc1ccccc1 [Pifithrin->m] (33.3333 µM) | 0.0598 |
| CN1CCC(CNc2ccc3ncc(-c4cccc(OC(F)(F)F)c4)n3n2)CC1 (6.66667 µM) | 1.23 |
| O=C(O[C@H]1CN2CCC1CC2)N1CCc2ccccc2[C@@H]1c1ccccc1 [Solifenacin succinate] (33.3333 µM) | 0.257 |
| Cc1cnc(-c2cnc(NCCNc3ccc(C#N)cn3)nc2-c2ccc(Cl)cc2Cl)[nH]1 (33.3333 µM) | 0.259 |
| CN1CCC(=C2c3ccccc3C=Cc3ccccc32)CC1 [Cyproheptadine] (33.3333 µM) | 0.172 |
| Cn1cc(CNCC2CCN(c3ncc(C(=O)NO)cn3)CC2)c2ccccc21 [Quisinostat] (33.3333 µM) | 0.00604 |
| O=S(=O)(NCCNC/C=C/c1ccc(Br)cc1)c1cccc2cnccc12 [H-89, Dihydrochloride] (11.1 µM) | 1.09 |
| CC[C@]1(O)C[C@@H]2CN(CCc3c([nH]c4ccccc34)[C@@](C(=O)OC)(c3cc4c(cc3OC)N(C)[C@H]3[C@@](O)(C(=O)OC)[C@H](OC(C)=O)[C@]5(CC)C=CCN6CC[C@]43[C@@H]65)C2)C1 [Vinblastine sulfate] (33.3333 µM) | 0.02 |
| O=C1Nc2ccccc2/C1=C1/Nc2ccccc2C1=O [Indirubin] (63.5333 µM) | 1.06 |
| O=C1NC(=O)/C(=C/c2ccc(-c3ccc(F)cc3O)o2)S1 (33.3333 µM) | 0.0492 |
| CCC/C=C\C=C/C(=O)N[C@@H](CC(N)=O)C(=O)NC(CC(N)=O)C(=O)N[C@@H](C(=O)N[C@H](CCCN)C(=O)N[C@@H](C(=O)N[C@@H](C(=O)N[C@@H](C(=O)N[C@H](C(=O)N[C@@H](Cc1ccccc1)C(=O)N[C@H](CCCN)C(=O)NC(C(=O)N[C@H](C(=O)NC(C(=O)NCC(=O)N[C@@H](CC(C)C)C(=O)N[C@H](C)C(=O)NC(C(=O)O)C1CCC(O)C(Cl)C1)C1CCC(O)CC1)[C@H](C)O)C1CCC(O)CC1)[C@H](C)O)C1CCC(O)CC1)C1CCC(O)CC1)[C@H](C)O)C1CCC(O)CC1 (stereo not given in full) (33.3333 µM) | 0.502 |
| CCc1cc2c(cc1CC)CC(NC[C@H](O)c1ccc(O)c3[nH]c(=O)ccc13)C2 [Indacaterol Maleate] (33.3333 µM) | 0.0334 |
| CCN(CC)CCCCNc1ncc2cc(-c3c(Cl)cccc3Cl)c(NC(=O)NC(C)(C)C)nc2n1 (33.3333 µM) | 0.196 |
| Cc1ccc(-c2ccc3c(ccc4sc5c(c43)NC[C@@H](C)NC5=O)n2)cn1 (33.3333 µM) | 1.65 |
| CC[C@@H]1C(=O)N(C)c2cnc(Nc3ccc(C(=O)NC4CCN(C)CC4)cc3OC)nc2N1C1CCCC1 (33.3333 µM) | 0.158 |
| OCCN1CCN(CCCN2c3ccccc3Sc3ccc(C(F)(F)F)cc32)CC1 (33.3333 µM) | 0.0188 |
| COc1cc2nc(N3CCCN(C)CC3)nc(NC3CCN(Cc4ccccc4)CC3)c2cc1OC (3.33333 µM) | 0.0176 |
